Among the data in the supplement of paper PMC10105736 are MAPPIT interaction score values, retold here.

Common to all, as to experiment: MAPPIT interaction score (arbitrary units); higher = stronger binary interaction signal, active = hit call of the paper
In one assay the target is CG43325. Particulars: MAPPIT configuration: N-C; pair source set: screen_4;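 active = MAPPIT score above the 99th percentile of random reference set scores in the same batch; inactive = at or below it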.
The target of another assay is caup. Particulars: MAPPIT configuration: N-N; pair source set: screen_1.
The next assay deals with CG3792. The settings on record: MAPPIT configuration: N-C; pair source set: screen_4.
Another assay has as its target Dpm3. The settings on record: MAPPIT configuration: N-C; pair source set: screen_3.
The target in another assay is CG4511. The settings on record: MAPPIT configuration: N-C; pair source set: screen_3.
The next assay addresses CG42245. Particulars: MAPPIT configuration: N-N; pair source set: RRS.
The next assay deals with CG42512. Particulars: MAPPIT configuration: N-C; pair source set: RRS.
The next assay concerns the target Orco. The settings on record: MAPPIT configuration: N-C; pair source set: Lit-BM-16.
The target of another assay is CG4617. Particulars: MAPPIT configuration: N-N; pair source set: Curagen_high_conf.
For a further assay, the target named is CG42831. The settings on record: pair source set: RRS.
In the next assay the target is CG4360. Particulars: MAPPIT configuration: N-N; pair source set: Curagen_low_conf.
Another assay deals with CG3565. Particulars: MAPPIT configuration: N-N; pair source set: DPIM.
The next assay concerns the target CG9588. Particulars: MAPPIT configuration: N-N; pair source set: Lit-BS-16.
The target in the next assay is Prosalpha2. The settings on record: MAPPIT configuration: N-N; pair source set: Lit-BM-16.
The next assay has as its target Rpn1. The settings on record: MAPPIT configuration: N-N; pair source set: Lit-BM-16.
A further assay concerns the target Rpt1. Particulars: MAPPIT configuration: N-C; pair source set: Lit-BM-16.
A further assay has as its target Rpt6. The settings on record: MAPPIT configuration: N-C; pair source set: Lit-BM-16.
In the next assay the target is CG3651. The settings on record: MAPPIT configuration: N-N; pair source set: RRS.
The next assay concerns the target CG4325. The settings on record: MAPPIT configuration: N-N; pair source set: DPIM.
A further assay addresses CG42659. Particulars: MAPPIT configuration: N-C; pair source set: screen_4.
A further assay addresses Traf-like. The settings on record: MAPPIT configuration: N-N; pair source set: Lit-BS-16.
The target in the next assay is CG44837. The settings on record: MAPPIT configuration: N-N; pair source set: Curagen_low_conf.
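Further: HEK293T cells with Epo stimulation, STAT-responsive firefly luciferase reporter, fold induction versus unstimulated cells divided by the larger fold induction of two negative controls lacking either bait or prey.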

B1: Mst84Db (protein)
chain: MCCGPLGFCGPCSPCGGPCGPCGPCGPCGSCCSPCGSCCAPCGPCGPCGPCCGGCGPCGPCGPCCGPCRPYCGC
As to B1, the MAPPIT interaction score is 1.12 (inactive) with CG43325 and 0.0255 (inactive) in the assay with caup.

B2: Syngr (protein)
chain: MDMLNQILSINNGGAYGGGKAGGAFDPLTFAMKPQVVIRALCWLFSVVVFGCISSEGWTEKDGKEYCLYNGDGMACKYGNMVGVFGFLASMGFMGGEFLFERMSSVKSRKRYVMADMGFSALWTFMYFVAFLYLWSQWSSSAPPPLGIGAGSMKTAIWFCLFSIVSWALCALMAYKRFLIGAGDEFTSAFETDPANVVHQQAYGYSMDNDNDQYSASPFGQPQQGGMEQQQSGMEYQQPTY
Regarding B2, the values for the MAPPIT interaction score in the assay with CG3792 and in the assay with Dpm3 were -0.645 (inactive) and -1.36 (inactive), respectively.

B3: Pka-R1 (protein)
chain: MSYMMAKTLEEQSLRECEHYIQTHGIQRVLKDCIVQLCVCRPENPVQFLRQYFQKLEREQVKLDASRQVISPDDCEDLSPMPQTAAPPVRRRGGISAEPVTEEDATNYVKKVVPKDYKTMNALSKAIAKNVLFAHLDESERSDIFDAMFPVNHIAGENIIQQGDEGDNFYVIDVGEVDVFVNSELVTTISEGGSFGELALIYGTPRAATVRAKTDVKLWGIDRDSYRRILMGSTIRKRKMYEEFLSRVSILESLDKWERLTVADSLETCSFDDGETIVKQGAAGDDFYIILEGCAVVLQQRSEGEDPAEVGRLGSSDYFGEIALLLDRPRAATVVARGPLKCVKLDRARFERVLGPCADILKRNITQYNSFVSLSV
B3: the MAPPIT interaction score with CG4511 is 5.21 (active).

B4: Dhfr (protein)
chain: MLRFNLIVAVCENFGIGIRGDLPWRIKSELKYFSRTTKRTSDPTKQNAVVMGRKTYFGVPESKRPLPDRLNIVLSTTLQESDLPKGVLLCPNLETAMKILEEQNEVENIWIVGGSGVYEEAMASPRCHRLYITKIMQKFDCDTFFPAIPDSFREVAPDSDMPLGVQEENGIKFEYKILEKHS
Turning to B4, the MAPPIT interaction score in the assay with CG42245 is 0.497 (inactive).

B5: Orco (protein)
chain: MTTSMQPSKYTGLVADLMPNIRAMKYSGLFMHNFTGGSAFMKKVYSSVHLVFLLMQFTFILVNMALNAEEVNELSGNTITTLFFTHCITKFIYLAVNQKNFYRTLNIWNQVNTHPLFAESDARYHSIALAKMRKLFFLVMLTTVASATAWTTITFFGDSVKMVVDHETNSSIPVEIPRLPIKSFYPWNASHGMFYMISFAFQIYYVLFSMIHSNLCDVMFCSWLIFACEQLQHLKGIMKPLMELSASLDTYRPNSAALFRSLSANSKSELIHNEEKDPGTDMDMSGIYSSKADWGAQFRAPSTLQSFGGNGGGGNGLVNGANPNGLTKKQEMMVRSAIKYWVERHKHVVRLVAAIGDTYGAALLLHMLTSTIKLTLLAYQATKINGVNVYAFTVVGYLGYALAQVFHFCIFGNRLIEESSSVMEAAYSCHWYDGSEEAKTFVQIVCQQCQKAMSISGAKFFTVSLDLFASVLGAVVTYFMVLVQLK
Consider B5, for which the MAPPIT interaction score in the assay with CG42512 is 0.963 (inactive); with Orco, -0.077 (inactive).

B6: TfIIA-L (protein)
chain: MALCQTSVLKVYHAVIEDVITNVRDAFLDEGVDEQVLQEMKQVWRNKLLASKAVELSPDSGDGSHPPPIVANNPKSHKAANAKAKKAAAATAVTSHQHIGGNSSMSSLVGLKSSAGMAAGSGIRNGLVPIKQEVNSQNPPPLHPTSAASMMQKQQQAASSGQGSIPIVATLDPNRIMPVNITLPSPAGSASSESRVLTIQVPASALQENQLTQILTAHLISSIMSLPTTLASSVLQQHVNAALSSANHQKTLAAAKQLDGALDSSDEDESEESDDNIDNDDDDDLDKDDDEDAEHEDAAEEEPLNSEDDVTDEDSAEMFDTDNVIVCQYDKITRSRNKWKFYLKDGIMNMRGKDYVFQKSNGDAEW
On to B6, for which, in the assay with CG4617, the MAPPIT interaction score is -0.0193 (inactive).

B7: dan (protein)
chain: MNIRMGTKGKRPLRSLTPRDKIHAIQRIHDGESKASVARDIGVPESTLRGWCKNEDKLRFMSRQSATDNLCADALGDKMDGGGGGGGGAGGGGLLGPPEKRQRLDGALPLNFSNKLKFDELAFKRSPLNGLDYSTNKNLADLGYNGLPVDYAAFNGGVKAKVFGADINRPAADPSLNAISPLSSLTHLSGLTGISQSPLAISFNELTTNLNLLAQLNPGLAAMSGLNSFPAGAGNLRTPKPSGQTPLQVQSPRSDSGDRSAQGLSVKNWAKQKPGEGQGSLNLSIKNEGKGGDIKSPSPSIAPSQMGGPMTLSNLAEDPLLYWLKSQQTMLGLNPLYPPTIPMGVTSPPIRSSTPQHMSQLAQTPPIPSAPLTPSSTPSGSLDEKNAAWYNWCKAFGASLHTLNPNAATLAALQANQLQQQVATTAAEGGSMGDPSNILYSHLTKETETPSVRSLSSNEQNPEADEATETDLDGEVEPEASGKPEDLSAAGKVMTPSQSPIAHSSGSRSPEPKAKTKTPETTNSTSECKKILDNMLFKMGGMEATGPLMPEQGSSESEGSFQDTSNPHTNNNDVSASNNNNNNNSNKTDEEEKAKYLDCTADEDIEAIRHGEKFLQWLENCSNPRVTAVQLMQLRFLIAAIKSGNETPMIEKSALPEDSEEHAAEEEGSGRGKSRRRK
For B7, the MAPPIT interaction score was 0.788 (inactive) with CG42831 (MAPPIT configuration: N-C) and 0.273 (inactive) in the assay with CG42831 (MAPPIT configuration: N-N).

B8: Paris (protein)
chain: MAEICRVCMDISGKLVNIFDARRRTRVSIAEMIAQCTGFEVKRGDLFSEMICPQCYEDVKSAYGIRQTCEESHQFYCRVRDEGIEDALCALLEEEDWEISEDEDARIDSASAADDDGKSDSKKVAFECRECHKKYQRKGTFLRHMRTHMDGQSFPCPYCKRNFRLRVTLKAHMKTHNAAKPYECSHCAKTFAQQSTLQSHERTHTGERPFKCSQCSKTFIKSSDLRRHIRTHGSERPFKCSKCTKTFTRKFHLDNHFRSHTGERPFKCSHCPKAFAMKQHLKQHSRLHLPDRPFRCSHCPKTFRLSSTLKEHKLVHNAERTFKCPHCASFYKQRKTLARHILEIHK
As to B8, the MAPPIT interaction score in the assay with CG4360 was 0.0302 (inactive).

B9: Rpt2 (protein)
chain: MGQNQSAQGGAGEKKDDKDKKKKYEPPIPTRVGKKKRRAKGPDAAMKLPQVTPHTRCRLKLLKLERIKDYLMMEDEFIRNQERLKPQDEKNEEERSKVDDLRGTPMSVGNLEEIIDDNHAIVSTSVGSEHYVSILSFVDKDQLEPGCSVLLNHKVHAVVGVLSDDTDPMVTVMKLEKAPQETYADIGGLDTQIQEIKESVELPLTHPEYYEEMGIKPPKGVILYGPPGTGKTLLAKAVANQTSATFLRVVGSELIQKYLGDGPKLVRELFRVAEEHAPSIVFIDEIDAVGTKRYDSNSGGEREIQRTMLELLNQLDGFDSRGDVKVIMATNRIETLDPALIRPGRIDRKIEFPLPDEKTKRRIFTIHTSRMTLAEDVNLSELIMAKDDLSGADIKAICTEAGLMALRERRMKVTNEDFKKSKESVLYRKKEGTPEGLYL
As for B9, the MAPPIT interaction score with CG3565 was 2.71 (active); with CG9588 it was 0.822 (inactive); with Prosalpha2 it was 2.86 (active); with Rpn1 it was 6.22 (active); with Rpt1, 1.56 (inactive); with Rpt6 it was 0.824 (inactive).

B10: mex1 (protein)
chain: MCNALCECLKCPGKVVCCCCSCACKMLLSIVFSALLMVVVIGLIVYFTVFYHKDKNTDEVQKQVAQLTPIVKRSIRDYFNKEY
Take B10: the MAPPIT interaction score in the assay with CG3651 is 0.00975 (inactive).

B11: mfrn (protein)
chain: MNIDDYESLPTTSVGVNMTAGAIAGVLEHVVMYPLDSVKTRMQSLSPPTKNMNIVSTLRTMITREGLLRPIRGASAVVLGAGPAHSLYFAAYEMTKELTAKFTSVRNLNYVISGAVATLIHDAISSPTDVIKQRMQMYNSPYTSVVSCVRDIYKREGFKAFYRAYGTQLVMNLPYQTIHFTTYEFFQNKMNLERKYNPPVHMAAGAAAGACAAAVTTPLDVIKTLLNTQETGLTRGMIEASRKIYHMAGPLGFFRGTTARVLYSMPATAICWSTYEFFKFYLCGLDADQYKSSITGSSEPRKADYVLPRTTDEEQIDQEREAAKEKDTTATLHSAPTSVNASGAIKTVCELSTRPAGPTINLHTRHTDVKSPYERGFST
Turning to B11, the MAPPIT interaction score in the assay with CG4325 is -0.276 (inactive).

B12: esg (protein)
chain: MHTVEDMLVEKNYSKCPLKKRPVNYQFEAPQNHSNTPNEPQDLCVKKMEILEENPSEELINVSDCCEDEGVDVDHTDDEHIEEEDEDVDVDVDSDPNQTQAAALAAAAAVAAAAAASVVVPTPTYPKYPWNNFHMSPYTAEFYRTINQQGHQILPLRGDLIAPSSPSDSLGSLSPPPHHYLHGRASSVSPPMRSEIIHRPIGVRQHRFLPYPQMPGYPSLGGYTHTHHHHAPISPAYSENSYYSMRSMTPESSCSSSLPEDLSLKHKNLNLNLNTSQPGEQAAAKTGDMSPETMPNASAKKDKNQPPRYQCPDCQKSYSTFSGLTKHQQFHCPAAEGNQVKKSFSCKDCDKTYVSLGALKMHIRTHTLPCKCNLCGKAFSRPWLLQGHIRTHTGEKPFSCQHCHRAFADRSNLRAHLQTHSDIKKYSCTSCSKTFSRMSLLTKHSEGGCPGGSAGSSSSSELNYAGYAEP
Consider B12, for which the MAPPIT interaction score in the assay with CG42659 was 0.721 (inactive); with Traf-like, 0.713 (inactive).

B13: RhoGAP92B (protein)
chain: MKRQFAKIKIAAENLSRSSKSDSKDSELEAIERQVDRYRDTIEKIVRKLPALSGGGGSGSGSSEEQDKRTKKNSHYKIAQALDESAKELPKDMPLQKVLANCGELEKTMAECIIESELETEAKVVRRLKNILDKEIQEISTLKRNVSRTLQEYTSLKRSHEAAIRLEEPAAKVNHIKSQQEECELKLEKERDAWAAQMLELIAKEDEIVSCIRDYVLNQRNYHERALQHVNASLARIQDTIQGTEKSRFGTSLKEHLTSTNREISYIVELCCCCLLEHGLEEEGLLRVGCASTKLRRMKHALEAQHVKTPLPLDYQDPHVIGSILKLYLRELPEPLLTYNLYKDFIRIAERHSEAERKTEIKAILTKLPKENYANLRYLTRFLSIVQQRSALNKMSSQNLAIVMSPNMLWPRIDKSSNAPADYIGQVNSSSAANIIVELLISQWDYFFIGEVEFYLTLQKQKLFVEGKSKSNSSNENLDRNDSEVMESPRYGTLRRQKANAPSPPTTNGNGIIMTTSQTSHRPHAKELFPQQTPEKQEKPAKPPLPNLPQFQSPAASQPTQTQLEPLPPPPVTPAKPVPMTRTQFFGLDNLPSPTADRKSTDSIGSFKLKPDVPQKPLLPKRPTVLGVGVPKADGKSDDEGGTTPTQATIDNGNGSVRFKTEHFLDKLRQENGETNGTREVSSTTKENNHNHDPPATAADQNQQQAQPQVTTPISPNSFQTPKRPTVPAPPPPTNWKSSD
With B13, the MAPPIT interaction score with CG44837 is -0.0901 (inactive).
